In ChEMBL document CHEMBL4513216, “Probing the Open Global Health Chemical Diversity Library for Multistage-Active Starting Points for Next-Generation Antimalarials” (ACS Infect Dis, 2020):
Out of some 69,000 compounds screened, about 8,600 (12%) showed an effect of 50% or more. This excerpt belongs to a sample that is enriched for strong results.

Each compound was assayed on Plasmodium berghei (assay: Screen against P. berghei liver stage (PbLuc), transformed with Luciferase, at 10uM). Conditions: tested at 10 uM.
Format: functional, HepG2
Cc1cc(C[S+]([O-])Cc2ccccc2C)no1 (configuration not stated) gave an INHIBITION of -23.3%. For CC(C)(C)Cc1nnc(NCc2ccsc2)o1, the INHIBITION was 53.4%. CN(C)CCN1CC2(CCC1=O)CCN(C(=O)c1ccn(C)n1)CC2 showed an INHIBITION of 35.1%. With O=C(c1ccco1)N1C[C@@H]2CCN(c3cccnc3)C[C@@H]2C1 the INHIBITION was 90.5%. Compound C=C(C)CN1CCC(NC(=O)NCCc2ccccc2OC)CC1 has an INHIBITION of 94.1%. In the case of Cc1nn(C)c(C)c1-c1cncc(C2CCN(S(C)(=O)=O)CC2)n1, the INHIBITION is reported as 34.7%. In the case of Cc1nc(N2C[C@@H](CN3CCCN(C)CC3)[C@@H](CO)C2)c2sccc2n1, the INHIBITION is reported as 26.6%. O=C1[C@H]2CN(Cc3nccs3)C[C@H]2CN1c1ccsc1 showed an INHIBITION of 32.4%. Cc1ccc(CC(=O)N2CCCC(n3ccnc3C(C)C)C2)cn1 (configuration not stated) showed an INHIBITION of -9.19%. Cc1cc(C(=O)N2CCOC(c3nc(C(C)C)n[nH]3)C2)no1 (configuration not stated) showed an INHIBITION of 25.1%. Compound CS(=O)(=O)NCC(=O)N[C@H]1CN(CC2CC2)C[C@@H]1c1ccccc1 has an INHIBITION of 65.3%. With COc1ccccc1C(=O)NS(=O)(=O)c1cccc(C#N)c1 the INHIBITION was 25.1%. For Cc1cccc(CNc2n[nH]c(C)n2)c1, the INHIBITION was 33.1%. O=C(CN1CCS(=O)(=O)CC1)NC1CCOc2ccccc21 (configuration not stated) was tested, and the INHIBITION was -22.4%. Work on CN(Cc1cccnc1)C1CC2(CCN(Cc3cccnc3)CC2)C1 yielded an INHIBITION of 70.7%. Work on COc1ccc(N2CCN(C(=O)C3[C@H]4CNC[C@@H]34)CC2(C)C)cc1 (some centres not stated) yielded an INHIBITION of 35.3%. Compound CCNC(=O)[C@@H]1CCCN1C(=O)c1cccc(CCC(C)(C)O)c1 has an INHIBITION of -26.8%. With CCOCCCNC(=O)NC(C)c1ccc(-n2cncn2)cc1 (configuration not stated) the INHIBITION was -31.4%. Cc1cnc2n(c1=O)C(CC(=O)NCc1ccccc1Cl)CS2 (configuration not stated) was tested, and the INHIBITION was 6.67%. Compound Cc1ncsc1C(=O)OCC1CCN(c2ccccc2)C1 (configuration not stated) has an INHIBITION of 89.4%. For COc1nc2ccn(CCc3scnc3C)c(=O)c2cc1C#N, the INHIBITION was 45.7%. With CCC(=O)N1Cc2nccn2CC(CN(C)Cc2cccnc2)C1 (configuration not stated) the INHIBITION was 39.2%. For C[C@H](O)CNc1cc(-c2cn[nH]c2)ncn1, the INHIBITION was 24.8%. O=C(NCCCn1cccn1)NCC(c1ccco1)N1CCCC1 (configuration not stated) was tested, and the INHIBITION was -49.5%. For OC1(CNCCN2CCc3ccccc32)CNCCOC1 (configuration not stated), the INHIBITION was 36.1%. For COCCNC(=O)CN(C)Cc1ccc(F)cc1Cl, the INHIBITION was 52.2%. With COC(=O)c1cc(OC)c(OC)cc1N(C)S(C)(=O)=O the INHIBITION was 44.3%. CCn1ncc2c1CCCC2NCc1cc(OC)cc(OC)c1 (configuration not stated) was tested, and the INHIBITION was 37.9%. Compound CCn1cc(NC(=O)NCCN2CCc3ccccc3C2)cn1 has an INHIBITION of 17.5%. Work on Cc1cnn(CCCNC(=O)NC(C)C(=O)Nc2ccccc2)c1 (configuration not stated) yielded an INHIBITION of 68.8%. With COc1ccc(OC)c(-c2nc(CN(C)Cc3noc(C)n3)c(C)o2)c1 the INHIBITION was 31.1%. Compound CN(C)c1cc2c(nn1)CCN(C(=O)c1cc3c(s1)CCCC3)C2 has an INHIBITION of -2.13%. In the case of Cc1noc([C@@H]2CCO[C@@H]3CCN(Cc4cccs4)C[C@@H]32)n1, the INHIBITION is reported as 24.1%. For O=C1CCC2(CCN(S(=O)(=O)c3ccccc3)CC2)N1CC1CC1, the INHIBITION was -51.6%. In the case of CN(C)C(=O)c1ccc(C2CCCN2C(=O)CCC2=NNC(=O)CC2)s1 (configuration not stated), the INHIBITION is reported as 56.7%. Work on O=c1[nH]c2ncccc2n1C1CCNCC1 yielded an INHIBITION of -6.18%. CN1CCC(Cc2nc(-c3ccnn3C)n(Cc3ccccc3)n2)CC1 showed an INHIBITION of 64.6%. COc1ccc(-c2ccccc2CCN)c(OC)c1OC showed an INHIBITION of 50.8%. CCOCc1ccc(NC(=O)N2CCCC2c2nncn2C)cc1 (configuration not stated) showed an INHIBITION of 43.7%. Cc1noc(C)c1CN1CCC[C@]2(C[C@@H](Oc3ccccn3)CO2)C1 was tested, and the INHIBITION was 87%. Compound Cc1cc(C(=O)N2CCCC(C)C2)ccc1NCc1nc(C(C)C)no1 (configuration not stated) has an INHIBITION of 18.2%. In the case of CNC(=O)c1ccc(C2CN(C(=O)c3coc(C)n3)CCO2)nc1 (configuration not stated), the INHIBITION is reported as -24.1%. CN(C)S(=O)(=O)N1CCN(c2ccnc(N3CCCCC3)n2)CC1 gave an INHIBITION of 43.1%. Work on Cc1nc(C)n(CC2CCCN(CCOc3cccc(F)c3)C2)n1 (configuration not stated) yielded an INHIBITION of 48.4%. Compound CN1CCN(CCCNCc2cc(O)c3cc(F)ccc3n2)CC1 has an INHIBITION of 65.6%. Compound O=C1Cc2cc(NC(=O)N3CCCN(Cc4cccs4)CC3)ccc2N1 has an INHIBITION of 42.7%. CN(CCO)CC1COCCN1C(=O)CCC1CCCC1 (configuration not stated) gave an INHIBITION of 39.3%. CC(C)Nc1nc2c(cc1C(=O)N(C)C)CCNCC2 was tested, and the INHIBITION was -3.83%. In the case of CCc1n[nH]c(C2CN(C(=O)CCOCC(F)(F)F)CCO2)n1 (configuration not stated), the INHIBITION is reported as 1.45%. In the case of O=C(NCCO)C1(Cc2ccccc2-c2ccncc2)CCOCC1, the INHIBITION is reported as -17.7%. CN(CCc1ccccc1)C(=O)c1cccnc1OCC(F)(F)F showed an INHIBITION of 45.1%. For CC(C)[C@@H]1CN(CCOc2ccc(Cl)cc2)C[C@H]1NS(C)(=O)=O, the INHIBITION was 14.6%. Compound COc1ccc(C2=CCN(C(=O)C3CCCN(C(C)=O)C3)CC2)cc1 (configuration not stated) has an INHIBITION of 1.78%. Compound Cc1cc(C)c(CNC(=O)NCC2Cc3ccccc32)c(=O)[nH]1 (configuration not stated) has an INHIBITION of 0.342%. CC(C)N1CCC(Cc2cncc(-c3cccc(C(=O)O)c3)n2)C1 (configuration not stated) was tested, and the INHIBITION was -62.3%. With CC(=O)N1[C@H](CN(C)C)C[C@@H]2CN(C(=O)c3cccn3C)CC[C@@H]21 the INHIBITION was -9.74%. Work on Cc1nc(C2CCNC2)nc2c1CCC(=O)N2C (configuration not stated) yielded an INHIBITION of 17.265%.
